From PubChem BioAssay AID651640 (Broad Institute, 2012) come the findings set out here.

Out of some 350,000 compounds screened, about 6,000 (1.7%) were called active. Not shown: some 5% with an inconclusive outcome. This is one part of a sample in which actives are shown more often than they occur. No stated cut-off is given here; in the data, active means CPE inhibition above about 20% (passing the limit was not always enough); inconclusive means no clear call, values can overlap the other calls; tested in BHK-21 cells.

The nature of the test: protection of cells from dengue 2 killing – plate reader, single concentration, primary screen (AID 651640).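 Further: 0% = median of neutral control wells and 100% = median of positive control wells.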 The conditions noted are these: DENV2-infected cells, cytopathic effect rescue, at 9.99 µM, hits give high values. A general note: Protection from cytopathic effect is a common read-out in antiviral testing.
`COc1ccc(C(=O)NCCCN2CCOCC2)cc1Br`: the CPE inhibition was 8.89% (inactive).
On to `Cc1ccc(S(=O)(=O)N(C)C[C@@H]2OCCCC[C@H](C)Oc3ccc(NS(=O)(=O)c4cn(C)cn4)cc3C(=O)N([C@H](C)CO)C[C@@H]2C)cc1`, for which the CPE inhibition was -2.41% (inactive).
Consider `COc1ccc(S(=O)(=O)N(C)C[C@H]2OCCCC[C@H](C)Oc3ccc(NS(=O)(=O)c4c(C)noc4C)cc3C(=O)N([C@@H](C)CO)C[C@@H]2C)cc1`, for which the CPE inhibition is -3.17% (inactive).
In the case of `Cc1ccccc1CN(C)C[C@H]1OCc2cn(nn2)CCCC(=O)N([C@@H](C)CO)C[C@H]1C`, the CPE inhibition is -8.88% (inactive).
`CCOC(=O)[C@]12CCCC=C1N(Cc1ccc3c(c1)OCO3)C(=O)[C@H](CC(=O)NCc1cccs1)C2`: the CPE inhibition is 66.5% (active).
`C[C@@H]1CN([C@@H](C)CO)C(=O)c2cccc(NS(=O)(=O)c3ccc(F)cc3)c2O[C@H]1CN(C)S(=O)(=O)c1cccs1`: the CPE inhibition was -1.22% (inactive).
`CN(C)C(=O)C[C@@H]1C=C[C@H](NC(=O)Nc2cccc(F)c2)[C@H](CO)O1`: the CPE inhibition is -10% (inactive).
Regarding `COCCn1c(SCC(=O)Nc2ccccc2F)nc2c(c1=O)SCC2`, the CPE inhibition is 69.8% (active).
Take `C[C@@H]1CCCCO[C@@H](CN(C)C(=O)Cc2ccccc2)[C@@H](C)CN([C@@H](C)CO)C(=O)c2cc(NC(=O)c3ccccc3)ccc2O1`: the CPE inhibition is -1.37% (inactive).
In the case of `C[C@H]1CCCCO[C@H](CN(C)Cc2ccccc2)[C@@H](C)CN([C@@H](C)CO)C(=O)c2cc(NC(=O)c3ccccc3)ccc2O1`, the CPE inhibition is 48.2% (active).
Turning to `COc1ccc(NC(=O)Nc2ccc3c(c2)C(=O)N([C@@H](C)CO)C[C@@H](C)[C@@H](CN(C)S(=O)(=O)c2ccc(C)cc2)OCCCC[C@H](C)O3)cc1`, the CPE inhibition was -2.48% (inactive).
The figure for `CCCCc1nc2cc(C(=O)NCCc3cnn(C)c3)ccc2o1` is 36% (active).
Consider `O=C(C[C@@H]1CC[C@H](NC(=O)C2CCOCC2)[C@@H](CO)O1)Nc1ccccc1`, for which the CPE inhibition is 6.72% (inactive).
Take `COc1ccccc1NC(=O)N[C@H]1CC[C@H](CCn2cc(-c3cccnc3)nn2)O[C@@H]1CO`: the CPE inhibition was 7.27% (inactive).
Turning to `O=S(=O)(c1ccccc1)N1CCCCN2[C@@H](CO)[C@H](c3ccc(C#Cc4cccnc4)cc3)[C@@H]2C1`, the CPE inhibition is 17.6% (inactive).
Turning to `COCCNC(=O)CSc1nc(N)c(NC(=O)c2ccco2)c(=O)[nH]1`, the CPE inhibition is 96.9% (active).
Regarding `CCOc1ccc(Oc2nc(C)cc(OC)n2)nn1`, the CPE inhibition was 71.4% (active).
The figure for `COc1cccc(CNC(=O)CCN2C(=S)NC(C)(C)CC2C)c1` (configuration not stated) is 8.33% (inactive); for `CCCc1cc(=O)oc2cc(OCC(=O)Nc3ccc(CN4CCOCC4)cc3)c(Cl)cc12` it is 2.98% (inactive); for `Cc1c(CCC(=O)O)c(=O)oc2c(C)c(OCc3ccccc3Cl)ccc12` it is -5.66% (inactive).
Regarding `CN1CCN(C(=O)C[C@@H]2CC[C@@H]3[C@@H](COc4ccc(NC(=O)c5ccc(F)c(F)c5)cc4C(=O)N3C)O2)CC1`, the CPE inhibition is -5.7% (inactive).
`COCC(=O)Nc1ccc2c(c1)[C@@H]1C[C@H](CC(=O)NCc3ccc(Cl)cc3)O[C@H](CO)[C@@H]1O2`: the CPE inhibition was 2.48% (inactive).
To `CCCNC(=O)N1C[C@H](C)[C@H](OC)CN(C)C(=O)c2cc(NC(=O)CC)ccc2OC[C@H]1C` belongs -0.559% (inactive).
In the case of `CC(C)NC(=O)N1C[C@H]2[C@@H](c3ccccc31)[C@H](CO)N2C(=O)c1ccccc1F`, the CPE inhibition is -10% (inactive).
In the case of `S=C(Nc1ccc(Cl)cc1Cl)N1CCCC1`, the CPE inhibition was -8.93% (inactive).
The figure for `CCCNC(=O)Nc1ccc2c(c1)C(=O)N(C)C[C@@H](OC)[C@H](C)CN(CCC)[C@@H](C)CO2` is 3.79% (inactive).
Regarding `O=C(c1cccnc1)N1CC(=O)N2[C@H](CO)[C@@H](c3ccc(-c4ccc(F)cc4)cc3)[C@@H]2C1`, the CPE inhibition is -0.715% (inactive).
The figure for `CCCNC(=O)C1(C)CCCN(Cc2cccc(C(F)(F)F)c2)C1` (configuration not stated) is 10.8% (inactive); for `COc1ccccc1NC(=O)N1C[C@@H]2[C@H](c3ccccc31)[C@H](CO)N2CC1CCOCC1` it is 16.7% (inactive); for `CCOC(=O)c1c(NC(=O)Cn2nc(C(F)(F)F)cc2C)sc2c1CCC2` it is -2.63% (inactive).
In the case of `COc1ccc(CN(C)C[C@H]2OCCCC[C@H](C)Oc3ccc(NC(=O)c4ccccc4)cc3C(=O)N([C@@H](C)CO)C[C@@H]2C)cc1`, the CPE inhibition was 10.3% (inactive).
`CO[C@@H]1CN(C)C(=O)c2cc(NC(=O)c3ccccc3)ccc2OC[C@H](C)N(C(=O)CN(C)C)C[C@H]1C`: the CPE inhibition was -4.5% (inactive).
With `C[C@@H]1CN([C@@H](C)CO)C(=O)c2cc(NC(=O)Nc3ccc4c(c3)OCO4)ccc2O[C@@H]1CN(C)C(=O)Nc1ccc2c(c1)OCO2`, the CPE inhibition is -0.429% (inactive).
The figure for `CCC(=O)N1CC2(CN(C(=O)Nc3ccccc3F)C2)c2c([nH]c3cc(OC)ccc23)[C@H]1CO` is 10.3% (inactive); for `O=C(Nc1ccc(-c2ccccc2)cc1)[C@@H]1[C@@H](CO)[C@@H]2Cn3c(cccc3=O)[C@H]1N2Cc1ccncc1` it is -0.731% (inactive).
As for `CC(C)NC(=O)N(C)C[C@H]1OCCCC[C@H](C)Oc2ccc(NC(=O)CCC(F)(F)F)cc2C(=O)N([C@H](C)CO)C[C@H]1C`, the CPE inhibition was 7.36% (inactive).
Consider `C[C@H]1CCCCO[C@H](CN(C)Cc2ccc(C(F)(F)F)cc2)[C@@H](C)CN([C@@H](C)CO)C(=O)c2cc(NC(=O)C3CCCCC3)ccc2O1`, for which the CPE inhibition is -17.3% (inactive).
The figure for `Cc1cccc(S(=O)(=O)N2CC[C@@H]3[C@H]2c2cc(C#Cc4ccc(F)cc4)ccc2N[C@@H]3CO)c1` is 65.6% (active).
In the case of `CCS(=O)(=O)Nc1ccc(C(=O)NCCSc2ccccc2)cc1`, the CPE inhibition is 32% (active).
The figure for `CCS(=O)(=O)N1CC2(CN(C(=O)c3ccc(F)cc3)[C@@H](CO)c3c2c2ccc(OC)cc2n3C)C1` is -7% (inactive); for `CCOc1ccccc1Nc1ccc(C(=O)O)cc1[N+](=O)[O-]` it is 2.94% (inactive).
As for `C[C@@H]1CN([C@@H](C)CO)C(=O)c2cccc(NS(=O)(=O)c3ccc(Cl)cc3)c2O[C@@H]1CN(C)Cc1ccccc1`, the CPE inhibition was 10.9% (inactive).
`C[C@H]1CN([C@@H](C)CO)C(=O)c2cccc(NC(=O)Nc3ccccc3)c2O[C@H]1CN(C)S(=O)(=O)c1ccc(Cl)cc1`: the CPE inhibition was 29.2% (active).
For `COc1cccc(NC(=O)CN(C)C(=O)/C=C/c2cn(-c3ccccc3)nc2-c2cccs2)c1`, the CPE inhibition was -12.9% (inactive).
To `Cc1cccc([C@H]2[C@@H]3C=CC[C@@H](C)[C@@H]3C(=O)N2Cc2ccccc2)c1` belongs -1.21% (inactive); to `CO[C@H]1CN(C)C(=O)c2ccc(NC(=O)c3cccc(F)c3)cc2OC[C@@H](C)N(C(C)=O)C[C@@H]1C`, -2.36% (inactive); to `O=C(NS(=O)(=O)c1cccs1)[C@H]1O[C@@H](n2ccc(=O)[nH]c2=O)[C@H](O)[C@@H]1O`, 77.5% (active).
`COc1ccc([C@H]2N[C@]3(CCCN(Cc4ccco4)C3=O)[C@H]3C(=O)N(C)C(=O)[C@@H]23)cc1`: the CPE inhibition is 91.3% (active).
`CCOC(=O)C1(Cc2ccccc2C)CCCN(C(=O)CN2C(=O)CSC2=O)C1` (configuration not stated): the CPE inhibition is 1.33% (inactive).
`O=C(C[C@@H]1CC[C@@H](NS(=O)(=O)c2ccccc2)[C@H](CO)O1)NCc1ccc(Cl)c(Cl)c1`: the CPE inhibition is 3.78% (inactive).
For the molecule `CCC(=O)Nc1ccc2c(c1)C(=O)N(C)[C@@H]1CC[C@H](CC(=O)NCCc3ccncc3)O[C@@H]1CO2`, the CPE inhibition was -5.57% (inactive).
As to `C[C@@H]1CN([C@H](C)CO)C(=O)c2cc(C3=CCCCC3)cnc2O[C@@H]1CN(C)C(=O)c1ccc2c(c1)OCO2`, the CPE inhibition was -7.8% (inactive).
Turning to `CN1[C@@H]2c3ccc(-c4cccc(F)c4)c(=O)n3C[C@@H]2[C@@H](CO)[C@@H]1C(=O)NC1CCC1`, the CPE inhibition was -3.71% (inactive).
With `O=C(Nc1ccccc1)N1C[C@H]2[C@@H](c3ccccc31)[C@@H](CO)N2Cc1cocn1`, the CPE inhibition is -3.04% (inactive).
Regarding `Cc1ccccc1-c1ccc2c(c1)O[C@@H](CN(C)Cc1ccc(C(=O)O)cc1)[C@H](C)CN([C@H](C)CO)S2(=O)=O`, the CPE inhibition is 0.324% (inactive).
For the molecule `COc1ccc(-c2csc3ncnc(N4CCN(S(=O)(=O)c5cccc(F)c5)CC4)c23)cc1`, the CPE inhibition was 5.97% (inactive).
In the case of `O=C([C@@H]1[C@@H](CO)[C@@H]2Cn3c(ccc(C4=CCCCC4)c3=O)[C@H]1N2Cc1nccs1)N1CCCCC1`, the CPE inhibition is -3.86% (inactive).
For `Cc1cccc([C@@H]2[C@@H]3C(=O)N(C)C(=O)[C@@H]3[C@@H]3C(=O)Nc4ccccc4C(=O)N23)c1`, the CPE inhibition is 30.1% (active).
With `O=C(C[C@H]1CC[C@@H](NC(=O)CC2CC2)[C@@H](CO)O1)NCc1ccccc1`, the CPE inhibition was 3.95% (inactive).
On to `C[C@@H](NC(=O)C[C@@H]1CC[C@@H]2[C@H](COC[C@@H](O)CN2C(=O)Nc2cccc(F)c2)O1)c1ccccc1`, for which the CPE inhibition is 24.3% (active).
The figure for `CN1CCN(C(=O)c2cc3c(c(-c4cccc(-c5ccc(C(=O)N(C)C)cc5)c4)n2)[C@@H](CCO)N([S@](=O)C(C)(C)C)C3)CC1` is 1.85% (inactive); for `C[C@@H]1CCCCO[C@H](CN(C)S(=O)(=O)c2cccs2)[C@@H](C)CN([C@@H](C)CO)C(=O)c2cc(NC(=O)Nc3ccc4c(c3)OCO4)ccc2O1` it is 2.44% (inactive); for `COc1ccccc1C(=O)Nc1ccc(Nc2ccccc2)cc1` it is 1.78% (inactive).
For the molecule `C[C@@H]1CN([C@H](C)CO)C(=O)c2cc(-c3ccccc3F)cnc2O[C@H]1CN(C)C(=O)CN(C)C`, the CPE inhibition is -0.853% (inactive).
As for `COc1ccc(CN2[C@H](CO)[C@@H]3c4ccccc4N(C(=O)C4CC4)C[C@@H]32)cc1`, the CPE inhibition is 26.1% (active).
As to `NC1=NC[C@@H](Cc2ccc(O)cc2)N1CC1CCCCC1`, the CPE inhibition is 2.56% (inactive).
Turning to `Cc1ccc(F)cc1S(=O)(=O)N[C@@H]1CCN(Cc2ccc(-c3ccccc3)cc2)C1`, the CPE inhibition was -7.61% (inactive).
Take `COCC(=O)N1CC2(C1)CN(Cc1ccccc1F)[C@@H](CO)c1[nH]c3cc(OC)ccc3c12`: the CPE inhibition was 11.2% (inactive).
`COc1ccc(S(=O)(=O)Nc2ccc3c(c2)CC(=O)N([C@@H](C)CO)C[C@@H](C)[C@@H](CN(C)C(=O)Nc2c(C)noc2C)O3)cc1`: the CPE inhibition is 29.8% (active).
For `COc1ccc(C#Cc2ccc3c(c2)[C@]2(C(=O)N3)[C@H](c3ccccc3OCCO)N3[C@H](c4ccccc4)[C@H](c4ccccc4)OC(=O)[C@H]3[C@@H]2C(=O)N2CCCCCCC2)cc1`, the CPE inhibition was 22.3% (active).
As to `O=C(NC[C@H]1CC[C@@H]2[C@@H](CN2S(=O)(=O)c2ccccc2F)O1)C1CCCCC1`, the CPE inhibition is -10.6% (inactive).
As for `C[C@@H]1CN([C@@H](C)CO)S(=O)(=O)c2ccc(Br)cc2O[C@H]1CN(C)S(=O)(=O)c1ccccc1`, the CPE inhibition is -1.43% (inactive).
